Source: PubChem (several laboratories)
ERa coact inh: blocks coactivator binding to human estrogen receptor alpha; P03372; inhibition, % at 25.6 µM; hit rate 1.7% among 86,000; TR-FRET ER-alpha LBD / SRC-1 peptide, estradiol-bound; in the data active = inhibition above about 50%
MT1-MMP txn act: activates MT1-MMP transcription; HT1080 MT1-MMP promoter luciferase reporter, luminescence, overnight; hits give high values; activation factor at 10 µM; hit rate 0.16% among 86,000; AID 750;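 active = activation factor of at least 2 for MT1-MMP transcription at 10 µM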
Smad3 inh: inhibitors of human Smad3 transcription factor binding; hit rate 0.29% among 88,000; P84022; TR-FRET Smad3/Dy647-FoxH1 peptide binding, europium anti-His; inhibition, % at 25 µM;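 active = compounds that reduce the energy-transfer binding signal between the protein and its labelled peptide by more than half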
ERb SRC1 inh: blocks coactivator binding to human estrogen receptor beta. hit rate 1.3% among 86,000. Q92731. inhibition, % at 25.6 µM. TR-FRET ER-beta LBD / SRC1-Cy5 peptide binding; receptor agonist-loaded with 1 µM estradiol;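 active = compounds whose percent inhibition of the receptor-coactivator binding signal exceeds about 50% in the single-dose screen, limit read from the data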
Target sequence (Q92731 whole entry, looked up, the tested form may be a part): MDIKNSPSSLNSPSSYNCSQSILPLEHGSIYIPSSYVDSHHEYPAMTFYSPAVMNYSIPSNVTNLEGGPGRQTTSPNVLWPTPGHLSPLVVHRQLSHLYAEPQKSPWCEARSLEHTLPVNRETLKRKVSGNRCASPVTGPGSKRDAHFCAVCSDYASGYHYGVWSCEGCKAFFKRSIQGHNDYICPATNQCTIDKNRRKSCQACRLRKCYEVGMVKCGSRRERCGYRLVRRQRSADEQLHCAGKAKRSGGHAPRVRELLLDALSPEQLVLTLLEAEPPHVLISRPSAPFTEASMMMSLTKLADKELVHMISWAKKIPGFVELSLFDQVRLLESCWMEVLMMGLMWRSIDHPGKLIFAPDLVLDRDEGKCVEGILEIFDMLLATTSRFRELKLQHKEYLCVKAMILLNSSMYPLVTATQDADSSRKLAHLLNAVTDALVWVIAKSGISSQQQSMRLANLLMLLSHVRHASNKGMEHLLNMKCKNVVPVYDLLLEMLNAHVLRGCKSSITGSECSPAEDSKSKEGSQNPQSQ
MMP13 inh: MMP13 (human) collagenase inhibition. P45452. AID 570. inhibition, % at 4 µM. MMP-13 fTHP FRET cleavage, Mca fluorescence. hit rate 0.07% among 65,000;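 active = inhibition above the mean of compound-free control plate wells plus 3 SD, cut at about 14% in these data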
ERa coact pot: enhances coactivator binding to human estrogen receptor alpha; P03372; TR-FRET ERalpha-LBD/SRC-Cy5 coactivator binding, 2 h; 100 = basal binding, no effect; coactivator binding (% of control), % at 25.6 µM; hit rate 1.3% among 86,000; in the data active = activity above about 200%;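 also: binding measured in presence of low estradiol as agonist stimulus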
Large screens that a line does not name were inactive; [ ] = dose if it differs, or a comment. Most compounds without a hit are left out; they make up all but 3.5% or so of the library.

CCOc1ncccc1C(=O)OCC(=O)Nc1cc(C(=O)OC)ccc1C(=O)OC	ERa coact pot 372.1[fluorescence artefact?]
Cc1cc2cc(CNC(=O)c3ccc(S(=O)(=O)N4CCCCC4)cc3)ccc2n1C	ERa coact pot 404.3[fluorescence artefact?]
COc1ccc(C(=O)Nc2cccc(-c3nnc(-c4ccco4)o3)c2)cc1	none (no result: MMP13 inh)
COCCOC(=O)c1[nH]c2c(c1C)C(=O)CC(c1ccco1)C2 (centres undefined)	ERa coact inh 51
Cc1ccccc1NC(=O)c1cnc2ccccn2c1=O	none (no result: ERa coact inh, MT1-MMP txn act, Smad3 inh, ERb SRC1 inh, ERa coact pot)
CCN1C(=O)c2cccc3c(NC(=O)c4ccc5c(c4)OCCO5)ccc1c23	ERa coact pot 255
COc1cccc(C2(O)CCN(C(=O)c3cccs3)CC2)c1	none
O=C(CSc1ncnc2c1oc1ccccc12)N1CCCc2ccccc21	ERa coact pot 202.2[fluorescence artefact?]
Cc1cc2oc(=O)cc(CN3CCCc4ccccc43)c2cc1C	ERa coact pot 231[fluorescence artefact?]
COc1ccc(CC(=O)NCCN2CCCC2)cc1	MT1-MMP txn act 2.4 (no result: MMP13 inh)
CC(=O)c1c(COC(=O)c2ccncc2)nc2ccccc2[n+]1[O-]	ERb SRC1 inh 61.8[fluorescence artefact?]
COc1ccc(-c2nc(C(N)=O)c3[nH]c(=O)n(-c4cccc(Cl)c4)c3n2)cc1OC	ERa coact inh 83.7
Cc1ccc(-c2nn3c(C)nnc3s2)cc1NC(=O)c1ccco1	none
Cn1cnnc1SCC(=O)Nc1sc2c(c1C#N)CCCCC2	none
Cn1c(=O)[nH]c(=O)c2c1nc(CN1CCN(c3ccc(F)cc3)CC1)n2CCCc1ccccc1	none
Brc1ccc(-c2nnc(-c3ccc4c(c3)OCO4)o2)o1	none
O=C(Nc1cccc(C(F)(F)F)c1)c1ccc2nc(-c3ccco3)c(-c3ccco3)nc2c1	ERa coact inh 84[fluorescence artefact?], ERb SRC1 inh 81[fluorescence artefact?] (no result: MT1-MMP txn act, MMP13 inh)
Cc1sc2nc(SCC(=O)N3CCN(CCO)CC3)n(-c3ccccc3)c(=O)c2c1C	none
O=C(CNC(=O)c1ccco1)OCC(=O)c1ccc2ccccc2c1	none (no result: MMP13 inh)
O=C(NCCCO)Nc1ccc2nc(-c3ccco3)c(-c3ccco3)nc2c1	ERa coact inh 97[fluorescence artefact?], ERb SRC1 inh 99[fluorescence artefact?] (no result: MT1-MMP txn act, MMP13 inh)
COc1cc2c(=O)n(Cc3ccco3)c(=O)n(CC(=O)c3cccc(Br)c3)c2cc1OC	ERa coact pot 283[fluorescence artefact?] (no result: MT1-MMP txn act)
COc1ccc2nc(COC(=O)c3ccco3)c(C(C)=O)[n+]([O-])c2c1	none
CCCn1c(=O)c2ccccc2n2c(SCN3C(=O)c4ccccc4C3=O)nnc12	ERb SRC1 inh 96.0[fluorescence artefact?]
CCc1ccc(-c2nc(C(N)=O)c3[nH]c(=O)n(-c4ccccc4OC)c3n2)cc1	ERa coact pot 300.2[fluorescence artefact?]
c1coc(-c2nnc(-c3ccc4c(c3)OCO4)o2)c1	ERa coact inh 65.4[fluorescence artefact?]
Cc1cc(NC(=O)CSc2nnc(C3CC3)n2C)no1	none
CC(C)CN(CCC(=O)O)CC(C)C	ERb SRC1 inh 60.4 (no result: MMP13 inh)
CCC1CCCCN1CCCNC(=O)c1cn(CC(C)C)c(=O)c2cc(OC)c(OC)cc12 (centres undefined)	none (no result: MT1-MMP txn act)
Cc1c(C)c2c(C)[nH]nc2oc1=O	MT1-MMP txn act 2.3
N#Cc1c(N)oc(-c2ccco2)c1-c1ccco1	ERb SRC1 inh 54.8[fluorescence artefact?]
Cc1ccc2oc(-c3cccc(NC(=O)c4cc(-n5cnnc5)ccc4Cl)c3)nc2c1	ERa coact pot 245 (no result: MMP13 inh)
COC(=O)c1c(NC(=O)c2nc3ccccc3s2)sc2c1CCN(C(C)=O)C2	none
COCCOC(=O)c1c(C)oc2ccc(NS(=O)(=O)c3ccccc3)cc12	none
Cc1cccc(-n2nnnc2SCC(=O)c2cc(C)n(Cc3ccco3)c2C)c1	ERa coact inh 89[fluorescence artefact?]
CCCCCOc1ccc(Br)cc1/C(C)=N/NC1=NCCN1	ERa coact inh 65.9[fluorescence artefact?] (no result: MMP13 inh)
Cn1c(SCC(=O)Nc2cccc(Br)c2)nnc1-c1cc2ccccc2o1	ERa coact pot 631[fluorescence artefact?] (no result: MMP13 inh)
Cn1ccnc1SCC(=O)Nc1ccc2nc(SCC(=O)NC3CC3)sc2c1	ERa coact inh 53.1 (no result: MT1-MMP txn act)
CCCOC(=O)c1c(N)sc2c1CCC2	none
